# Bioassay records (PubChem BioAssay)
# INS promoter inh: inhibitors of insulin promoter-driven GFP, primary screen, imaging, TRM-6 cells (human fetal islet line), eGFP reporter, cell count | reporter expression induced with tamoxifen | inhibition, % at 2 µM | actives 0.9% (n = 130,000);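 active = inhibition above the mean plus 3 SD, with well images judged a real hit on visual review, cut at about 60% in these data, passing the limit was not always enough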
# HCT116 PTEN-null: growth suppression of PTEN-null HCT116, primary screen, cell-based, CellTiter-Glo. HCT116 PTEN-null viability, 60 h; stronger effect = lower value. viability, % at 10 µM. actives 1.2% (n = 140,000);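 active = viability at or below a set limit, 4 SD under the median of all tested compounds, cut at about 3.7% in these data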;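 note: PTEN knockout HCT116 line with beta catenin targeted HCT116 as companion control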
# Lmaj promast: Leishmania major promastigote growth inhibition, primary screen; Leishmania major promastigotes, resazurin fluorescence viability; inhibition, % at 10 µM; actives 9% (n = 200,000); AID 1063, 2008; in the data active = inhibition above about 50%;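 note: promastigotes grown with compound for 44 hours at 28 °C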
# bCat KO growth: primary screen for growth suppressors in beta-catenin knockout HCT116 cells (colon tumor, human); HCT116 beta-catenin knockout viability, CellTiter-Glo, 60 h; stronger effect = lower value; viability, % at 10 µM; actives 1.5% (n = 140,000); AID 818, 2007;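 active = viability at or under a set limit, the compound median less 4 SD, cut at about 6% in these data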
# ROMK mod: ROMK potassium channel modulators, primary screen, cell-based, thallium flux, MLSMR library. AID 1918, 2009. Tet-inducible ROMK, thallium flux fluorescence; actives lie on both sides. ATP-sensitive inward rectifier potassium channel 1 (Homo sapiens), P48048. actives 2% (n = 130,000). B-score at 10 µM;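 active = signal ratio slope over the read window, or its plate-corrected B-score, at least 3 SD from the plate mean, either direction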;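 note: B-score of the F/F0 ratio slope over 7 to 12 s after thallium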
# p97 ATPase inh: inhibitors of human p97 ATPase, primary screen, biochemical. actives 0.42% (n = 220,000). recombinant p97 ATPase, Kinase-Glo ATP luminescence, 3 h. inhibition, % at 8 µM; in the data active = inhibition above about 15%
# Target sequence (P55072 whole entry, looked up): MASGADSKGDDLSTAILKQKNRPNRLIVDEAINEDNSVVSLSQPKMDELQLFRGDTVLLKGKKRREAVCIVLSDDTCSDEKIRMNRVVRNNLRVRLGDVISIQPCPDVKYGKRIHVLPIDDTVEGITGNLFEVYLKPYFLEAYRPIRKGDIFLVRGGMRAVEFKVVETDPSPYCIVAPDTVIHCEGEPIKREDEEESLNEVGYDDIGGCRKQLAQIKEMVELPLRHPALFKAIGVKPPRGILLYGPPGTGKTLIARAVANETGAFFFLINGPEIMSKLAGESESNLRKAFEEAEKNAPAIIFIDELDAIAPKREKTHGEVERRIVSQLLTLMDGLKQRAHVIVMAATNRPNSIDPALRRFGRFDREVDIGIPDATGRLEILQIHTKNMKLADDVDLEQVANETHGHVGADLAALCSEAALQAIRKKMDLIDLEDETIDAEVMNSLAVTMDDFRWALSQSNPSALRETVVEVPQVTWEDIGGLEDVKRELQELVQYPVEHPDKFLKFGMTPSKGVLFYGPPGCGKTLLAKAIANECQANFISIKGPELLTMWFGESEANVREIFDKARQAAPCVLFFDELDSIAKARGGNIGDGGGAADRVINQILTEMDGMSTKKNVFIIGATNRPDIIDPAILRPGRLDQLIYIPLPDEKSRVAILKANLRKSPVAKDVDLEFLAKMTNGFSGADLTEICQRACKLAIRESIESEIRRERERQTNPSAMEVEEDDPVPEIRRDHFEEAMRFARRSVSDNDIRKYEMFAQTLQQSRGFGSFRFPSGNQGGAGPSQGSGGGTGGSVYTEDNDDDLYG
# Lmaj promast 1uM: Leishmania major promastigote growth inhibition, confirmation, 1 µM repeat of primary hits; shares compounds with Lmaj promast; L. major promastigote growth, resazurin fluorescence, 48 h; inhibition, % at 1 µM; actives 13% (n = 1,100); AID 1258, 2008;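 active = inhibition above about 50% in both repeat tests, limit read from the data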
# Hits are given with their value; n = inactive; x = not tested or not shown. Shown are actives, neighbours in structure and some others; about 10% of the full set was active somewhere.
SMILES,INS promoter inh,HCT116 PTEN-null,Lmaj promast,bCat KO growth,ROMK mod,p97 ATPase inh,Lmaj promast 1uM
Cc1ccc(C(=O)Nc2ccc(S(=O)(=O)N3CCOCC3)cc2)cc1,x,x,n,x,n,n,x
O=c1[nH]c2ccc([N+](=O)[O-])cc2nc1/C=C(\O)c1ccccc1,x,x,x,x,x,n,x
NC(=S)Nn1c(CCC(=O)O)ccc1-c1ccccc1,n,n,66,n,n,n,n
CCC(C)(C)n1nnnc1C(c1cc2ccc(OC)cc2[nH]c1=O)N1CCc2ccccc21 (centres undefined),x,n,n,n,x,n,x
CCCN(Cc1cc2ccc(C)cc2[nH]c1=O)S(=O)(=O)c1ccccc1,n,n,63.5,n,n,n,n
Cc1cc(C)c(C(=O)CSC2=NC(N)=C(C#N)C3(CCCCC3)C2C(N)=O)cc1C (centres undefined),n,n,63.8,n,x,n,n
O=C(/C=C/c1cccc(O)c1)c1ccc(N2CCOCC2)cc1,x,x,x,x,x,n,x
O=C(O)c1ccc(N=NN2CCCCCC2)cc1,n,n,58.7,n,n,n,n
c1ccc2c(c1)OC(CCCN1CCCCC1)c1ccccc1S2 (centres undefined),n,n,100,n,x,n,95
COC(=O)c1cc(C)sc1NC(=O)C1CC(=O)NN1Cc1ccccc1 (centres undefined),x,n,95,n,x,n,n
Cc1ccc(OCC(=O)NNC(=O)c2cccnc2)cc1C,n,x,n,x,n,n,x
S=C(NCCCN1CCOCC1)NCCCN1CCOCC1,n,n,n,n,n,n,x
O=C(CSC1=NCCN1)NC12CC3CC(CC(C3)C1)C2,x,n,100.3,n,n,n,n
CC(C)c1ccc(/C=N/Nc2ccc(C(=O)O)cc2)cc1,n,n,56.6,n,n,n,n
CCOc1ccc(-n2c(SCC(N)=O)nc3sc4c(c3c2=O)CCN(C)C4)cc1,x,x,x,x,x,n,x
Cc1cc(C)nc(SCc2nnc(SCC(=O)Nc3nc(-c4ccccc4)cs3)n2-c2ccccc2)n1,n,n,n,n,n,n,x
Cc1ccccc1C(=O)NNC(=O)CSc1nc(-c2ccccc2)cc(=O)[nH]1,x,x,n,x,n,n,x
CCCCN1C2CCCC1CC(NC(=O)C1CCCCC1)C2 (centres undefined),n,n,87.6,n,n,n,n
O=C(Nc1nc(-c2ccccc2)cs1)c1ccc(N2CCOCC2)c([N+](=O)[O-])c1,x,n,98,n,x,n,n
COc1ccc2c(c1)OCC1=C2CCC2(C)C(=O)CC=C12 (centres undefined),n,n,51.8,n,x,n,n
CN(c1ccccc1)S(=O)(=O)c1cc(C(=O)N2CCN(c3ccccn3)CC2)ccc1Cl,n,n,90.5,n,n,n,n
Cn1c(SCCN2CCCCC2)nnc1-c1ccccc1Br,n,n,73.3,n,x,n,n
CCOC(=O)c1c(NC(=O)Cn2cnc([N+](=O)[O-])n2)sc(C)c1C,n,x,52,x,n,n,n
N#Cc1c(NC(=O)C2CC(c3c(F)cccc3Cl)=NO2)sc2c1CCC2 (centres undefined),n,n,63.8,n,n,n,n
O=C(O/N=C/c1ccc2c(c1)OCO2)c1ccc([N+](=O)[O-])cc1,n,x,n,x,n,n,x
SMILES,INS promoter inh,HCT116 PTEN-null,Lmaj promast,bCat KO growth,ROMK mod,p97 ATPase inh,Lmaj promast 1uM
COc1ccc(COC(=O)N/N=C(\C)CC(=O)Nc2ccc(Cl)cn2)cc1,x,x,x,x,x,n,x
Cc1ccccc1NC(=S)NCc1cccs1,n,n,n,n,x,n,x
CN(C(=O)Nc1ccc(C(C)(C)C)cc1)C1CCCCC1,x,x,x,x,n,n,x
CCOC(=O)C1=Nc2ccccc2C1=[N+]=[N-],x,n,78.5,n,n,n,n
C[C@H]1CC[C@H]2C(=O)N3[C@H](c4ccccc4Br)[C@@H](C)CC[C@H]3C(=O)N2[C@@H]1c1ccccc1Br,n,3.0,100.0,2.3,-4.29,n,n
O=C(NC1CC1)c1cccc(Nc2ccc(-c3ccc4c(c3)OCCO4)nn2)c1,n,n,50.4,n,n,n,n
O=C(Nn1c(=O)[nH]c2ccccc2c1=O)c1ccco1,x,n,n,n,n,n,x
C=CC[N+](C)(C)CCCNC(=O)/C=N/O,n,n,73.3,n,n,n,n
COc1cccc(C(=O)Nc2cccc(C(=O)N3CCOCC3)c2)c1,n,n,n,n,n,n,x
COc1ccc(-c2cc3nc(-c4ccccc4)cc(N4CCC5(CC4)OCCO5)n3n2)cc1,x,n,80,n,n,n,n
CCOc1ccc(S(=O)(=O)N2CCN(C(=O)c3sccc3C)CC2)cc1,n,x,n,n,n,n,x
O=C(N/N=C/c1ccccc1OCC(=O)N1CCCC1)C(=O)Nc1ccccc1F,n,n,n,n,x,n,x
CCOC(=O)c1nc2cc3n(c(C)c-2c1C)C(C)C(C)=C3C (centres undefined),n,n,67,n,x,n,n
CCSC1=N/C(=C\c2ccc(C)s2)C(=O)S1,n,n,82.6,n,n,n,n
CCn1cc(CNCc2cn(C)nc2-c2ccc(C3CCCCC3)cc2)cn1,x,x,94.9,x,n,n,n
O=C(O)c1cncc(C#CCC2CCCCC2)c1,x,x,x,x,x,n,x
O=C(CN1CCOCC1)N1CCN(C(=O)CN2CCOCC2)CC1,n,x,n,x,x,n,x
COc1ccc(C(=O)C2CC2c2ccc3c(c2)OCO3)cc1 (centres undefined),n,x,n,x,n,n,x
Cc1cccc(OCCn2c(NC(=O)c3ccco3)nc3ccccc32)c1,n,n,97,n,x,n,87
CCOC(=O)c1nnc(-c2ccc(C)cc2)nc1Sc1ccccc1Cl,x,n,n,n,n,n,x
Cc1ccc2nc(/C(C#N)=C\c3ccc(N4CCCCC4)c([N+](=O)[O-])c3)[nH]c2c1,n,n,97.3,n,n,n,n
Cc1ccc(NC(=O)c2ccncc2)cc1S(=O)(=O)N(C)C,x,n,n,n,x,n,x
Cc1cccc(C)c1OCCNC(=O)OCc1ccccc1,x,x,n,x,n,n,x
COC(=O)c1ccc(C(=O)Nc2cc(Cl)ccc2Cl)cc1NC(=O)c1ccc(N(C)C)cc1,x,n,n,n,x,n,x
CN(C)S(=O)(=O)c1cccc(-c2cn3cc(Cl)ccc3n2)c1,n,n,99.2,n,n,n,n
Cc1[nH]c2c(C)cccc2c1CCNS(=O)(=O)c1cccc([N+](=O)[O-])c1,x,n,n,n,x,n,x
Cn1c(CO)cnc1SCC(=O)c1ccc(Cl)cc1,x,x,n,x,n,n,x
CCC(=O)c1ccc(OCC(O)CN2CCN(S(=O)(=O)N3CCCCC3)CC2)cc1 (centres undefined),n,n,n,n,x,n,x
Cc1ccc(/C=C(\NC(=O)c2ccccc2)C(=O)OCc2ccccc2)cc1,n,n,63,n,n,n,n
COC(=O)Cn1c(=O)oc2ccc(C)cc21,n,x,n,x,n,n,x
